# Several values for one entry are separate records, joined by “and”; a condition that tells them apart may be missing. Equal values may be shown once. Where a name gives a salt, the structure may show the parent alone. The campaign covered roughly 5,800 compounds. About 620 (11%) showed activity. The full list was thinned out, with actives kept by preference. Unmarked numbers belong to inactive results.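 The calls were made as follows: active = score above a cut-off or among the top three wells of a plate; in these data no inactive exceeds 0.85.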
# Test system: primary human hepatic stellate cells (donor 1)
# Assay: scaled lipid accumulation score (0 = DMSO-like, 1 = nortriptyline-like); higher = stronger HSC inactivation (lipid re-accumulation), active = hit call of the paper
# Conditions: 48 h
# [1] = library stock concentration: 1 mM
# [2] = library stock concentration: 10 mM
# [3] = library stock concentration: 3.33 mM
# [4] = library stock concentration: 80 uM
# [5] = library stock concentration: 400 uM
# [6] = library stock concentration: 2 mM
structure (smiles),measurement,setting,value
CCCCC[C@H](O)/C=C/[C@@H]1[C@@H](CCCCCCC(=O)O)[C@H](O)C[C@@H]1O [11.beta.-Prostaglandin F1.beta.],scaled lipid accumulation score,[1],≤ 0
COc1cc2ncnc(Nc3ccc(F)c(Cl)c3)c2cc1OCCCN1CCOCC1 [Iressa],scaled lipid accumulation score,[2],0.9 (active)
CC(C)[C@H](O)C(=O)O [(S)-(+)-2-hydroxy-3-Methylbutyric Acid],scaled lipid accumulation score,[1],≤ 0
Cc1cc(C)c(/C=C2\C(=O)Nc3ccccc32)[nH]1,scaled lipid accumulation score,[1],≤ 0
same,scaled lipid accumulation score,[2],≤ 0 and 0.011
CN(C)c1ccc(/C=C2/C(=O)Nc3ccccc32)cc1,scaled lipid accumulation score,[2],≤ 0 and 0.041
same,scaled lipid accumulation score,library stock concentration: 18.9 mM,0.01
Cc1cc(C)c(/C=C2\C(=O)Nc3ccccc32)[nH]1 [Semaxanib (SU5416)],scaled lipid accumulation score,[3],≤ 0
same,scaled lipid accumulation score,[2],0.145
Cc1cc(C)c(/C=C2\C(=O)Nc3ccccc32)[nH]1 [VEGF Receptor 2 Kinase Inhibitor III],scaled lipid accumulation score,[3],≤ 0
CC(C)(C)OC(=O)Nc1ccc(-c2cc(C(=O)NCCCCCCC(=O)NO)no2)cc1,scaled lipid accumulation score,[1],≤ 0
CC(=O)OCC(=O)[C@@]1(O)CC[C@H]2[C@@H]3C[C@H](C)C4=CC(=O)C=C[C@]4(C)[C@H]3[C@@H](O)C[C@@]21C,scaled lipid accumulation score,[2],≤ 0
CN1CCN(CCc2ccc(Cl)c(Cl)c2)CC1 [BD 1063 dihydrochloride],scaled lipid accumulation score,[2],0.684
Br.Br.CN(CCc1ccc(Cl)c(Cl)c1)CCN1CCCC1 [BD 1008 dihydrobromide],scaled lipid accumulation score,[2],0.882 (active)
COc1ccc(CCN(C)CCc2ccc(OC)c(OC)c2)cc1OC [YS-035 hydrochloride],scaled lipid accumulation score,[2],0.011 and 0.112
C[C@H](NCc1ccc(OCc2cccc(F)c2)cc1)C(N)=O [Safinamide Mesylate],scaled lipid accumulation score,[3],≤ 0
same,scaled lipid accumulation score,[2],≤ 0
CC(C)OC(=O)CCC/C=C/C[C@H]1C(=O)C[C@@H](O)[C@@H]1/C=C/[C@@H](O)COc1cccc(C(F)(F)F)c1 [9-keto Fluprostenol isopropyl ester],scaled lipid accumulation score,[1],≤ 0
"C=C1C[C@@H](O)[C@H](/C=C/[C@@H](O)C(C)(C)CCCC)[C@H]1C/C=C\CCCC(=O)O [9-deoxy-9-methylene-16,16-dimethyl Prostaglandin E2]",scaled lipid accumulation score,[1],≤ 0
CCOC(=O)c1cnc2ccc(-c3cncc(NS(=O)(=O)c4ccccc4)c3)cn12 [listing 1 of 2 here],scaled lipid accumulation score,[3],0.492
CCOC(=O)c1cnc2ccc(-c3cncc(NS(=O)(=O)c4ccccc4)c3)cn12 [listing 2 of 2 here],scaled lipid accumulation score,[2],0.915 (active)
CCCCC[C@H](O)/C=C/[C@H]1C(=O)C[C@H](O)[C@@H]1C/C=C\CCCC(=O)NCCO [Prostaglandin D2 Ethanolamide],scaled lipid accumulation score,[1],≤ 0
CCC(C)C1OC2(CCC1C)CC1CC(CC=C(C)C(OC3CC(OC)C(OC4CC(OC)C(O)C(C)O4)C(C)O3)C(C)C=CC=C3COC4C(O)C(C)=CC(C(=O)O1)C34O)O2 (stereo unspecified) [Ivermectin],scaled lipid accumulation score,[3],0.007
same,scaled lipid accumulation score,[2],0.198
CCC(=O)NC[C@H](Cc1ccc(OCCc2nc(-c3ccccc3)oc2C)cc1)N/C(C)=C\C(=O)c1ccc(C(F)(F)F)cc1,scaled lipid accumulation score,[2],≤ -0.001
NC[C@H]1CC[C@H](C(=O)Oc2ccc(CCC(=O)O)cc2)CC1,scaled lipid accumulation score,[2],≤ 0
COC(=O)N[C@@H](C)CNc1nccc(-c2cn(C(C)C)nc2-c2cc(Cl)cc(NS(C)(=O)=O)c2F)n1,scaled lipid accumulation score,[3],≤ -0.009
same,scaled lipid accumulation score,[2],0.655
CNCCCC12CCC(c3ccccc31)c1ccccc12.Cl [Maprotiline HCl],scaled lipid accumulation score,[2],1.31 (active)
CNCCC[C@]12CC[C@H](c3ccccc31)c1ccccc12.Cl [Maprotiline hydrochloride],scaled lipid accumulation score,,0.944 (active)
CNCCCC12CCC(c3ccccc31)c1ccccc12.Cl [Maprotiline hydrochloride] [listing 1 of 2 here],scaled lipid accumulation score,library stock concentration: 6.4 mM,1.05 (active)
same,scaled lipid accumulation score,[2],0.918 (active) and 1.23 (active)
CNCCCC12CCC(c3ccccc31)c1ccccc12.Cl [Maprotiline hydrochloride] [listing 2 of 2 here],scaled lipid accumulation score,[2],1.59 (active)
O=C(O)C1CCCNC1 (stereo unspecified),scaled lipid accumulation score,,≤ 0
same,scaled lipid accumulation score,[2],0.207
CCCCC[C@@](C)(O)/C=C/[C@@H]1[C@@H](C/C=C\CCCC(=O)O)[C@@H](O)C[C@H]1O [15(R)-15-methyl Prostaglandin F2.alpha.],scaled lipid accumulation score,[1],≤ 0
O=C(OCc1ccccc1)[C@H](O)c1ccccc1 [(R)-benzyl Mandelate],scaled lipid accumulation score,[1],≤ 0
C=C(C)[C@@H](CC=C(C)C)C[C@@]12C[C@@H](CC=C(C)C)C(C)(C)[C@@](CC=C(C)C)(C(=O)C(C(=O)c3ccc(O)c(O)c3)=C1O)C2=O [Garcinol],scaled lipid accumulation score,[4],≤ 0
same,scaled lipid accumulation score,[5],≤ 0
same,scaled lipid accumulation score,[6],≤ 0
same,scaled lipid accumulation score,[2],≤ 0
C[C@@H](N)C1CCC(C(=O)Nc2ccncc2)CC1 (stereo partly specified),scaled lipid accumulation score,[3],≤ 0
O=C(O)CCCC[C@@H]1CCSS1 [Thioctic acid],scaled lipid accumulation score,[2],≤ -0.027
CC/C(=C\C(=N\O)C(N)=O)C(C)[N+](=O)[O-] (stereo unspecified),scaled lipid accumulation score,[1],≤ 0
CC(C)CCC[C@@H](C)CCC[C@@H](C)CCCC(C)CC(=O)O (stereo partly specified) [Phytanic Acid],scaled lipid accumulation score,[1],0.028
O=C(NCCS(=O)(=O)c1ccc(C(F)(F)F)cn1)c1ccc(Cl)cc1,scaled lipid accumulation score,[3],≤ -0.009
same,scaled lipid accumulation score,[2],≤ 0
Cc1nc(Nc2ncc(C(=O)Nc3c(C)cccc3Cl)s2)cc(N2CCN(CCO)CC2)n1 [listing 1 of 2 here],scaled lipid accumulation score,[6],1.18 (active)
same,scaled lipid accumulation score,[2],1.48 (active)
Cc1nc(Nc2ncc(C(=O)Nc3c(C)cccc3Cl)s2)cc(N2CCN(CCO)CC2)n1 [listing 2 of 2 here],scaled lipid accumulation score,[5],0.775
same,scaled lipid accumulation score,[2],0.677
Cc1nc(Nc2ncc(C(=O)Nc3c(C)cccc3Cl)s2)cc(N2CCN(CCO)CC2)n1 [Dasatinib],scaled lipid accumulation score,[4],≤ 0
same,scaled lipid accumulation score,[5],0.238
same,scaled lipid accumulation score,[6],0.602
same,scaled lipid accumulation score,[3],0.43
same,scaled lipid accumulation score,[2],0.646 and 0.707
C=CC(=O)Nc1cccc(Sc2nc(Nc3ccc(N4CCN(C)CC4)cc3)ncc2Cl)c1,scaled lipid accumulation score,[3],≤ 0
same,scaled lipid accumulation score,[2],0.466
O=S(=O)(c1ccccc1)N(CC(F)(F)F)c1ccc(C(O)(C(F)(F)F)C(F)(F)F)cc1,scaled lipid accumulation score,[1],0.1
same,scaled lipid accumulation score,[3],0.164
same,scaled lipid accumulation score,[2],0.741 and 0.112
CN1CCN(C2Cc3ccccc3Sc3ccc(Cl)cc32)CC1 (stereo unspecified),scaled lipid accumulation score,[2],0.378
N#Cc1ccc2c(c1)N(CCCN1CCC(O)CC1)c1ccccc1S2 [Periciazine],scaled lipid accumulation score,[2],0.107
CN1CCCC(CC2c3ccccc3Sc3ccccc32)C1.Cl.O (stereo unspecified) [Metixene hydrochloride],scaled lipid accumulation score,,1.12 (active)
"C[C@@H](O)CCC[C@@H](O)/C=C/[C@H]1C(O)CC(O)C1CCCCCCC(=O)O (stereo partly drawn) [15(R),19(R)-hydroxy Prostaglandin F1.alpha.]",scaled lipid accumulation score,[1],≤ 0
CCc1c2c(nc3ccc(O)cc13)-c1cc3c(c(=O)n1C2)COC(=O)[C@]3(O)CC,scaled lipid accumulation score,[3],≤ 0
same,scaled lipid accumulation score,[2],0.297 and ≤ -0.001
CCc1c2c(nc3ccc(OC(=O)N4CCC(N5CCCCC5)CC4)cc13)-c1cc3c(c(=O)n1C2)COC(=O)[C@]3(O)CC [Irinotecan HCl Trihydrate],scaled lipid accumulation score,[3],≤ 0
same,scaled lipid accumulation score,[2],0.228
CCc1c2c(nc3ccc(OC(=O)N4CCC(N5CCCCC5)CC4)cc13)-c1cc3c(c(=O)n1C2)COC(=O)[C@]3(O)CC [Irinotecan hydrochloride],scaled lipid accumulation score,[2],0.299
CC[C@@]1(O)C(=O)OCc2c1cc1n(c2=O)Cc2cc3c(CN(C)C)c(O)ccc3nc2-1 [Topotecan HCl],scaled lipid accumulation score,[3],≤ 0
same,scaled lipid accumulation score,[2],≤ 0
CCc1c2c(nc3ccc(OC(=O)N4CCC(N5CCCCC5)CC4)cc13)-c1cc3c(c(=O)n1C2)COC(=O)[C@]3(O)CC,scaled lipid accumulation score,[2],0.226
CCc1c2c(nc3ccc(OC(=O)N4CCC(N5CCCCC5)CC4)cc13)-c1cc3c(c(=O)n1C2)COC(=O)[C@]3(O)CC [Irinotecan],scaled lipid accumulation score,[3],0.151
same,scaled lipid accumulation score,[2],0.025
CC[C@@]1(O)C(=O)OCc2c1cc1n(c2=O)Cc2cc3c(CN(C)C)c(O)ccc3nc2-1 [Topotecan hydrochloride hydrate],scaled lipid accumulation score,[2],≤ -0.055
CC[C@@]1(O)C(=O)OCc2c1cc1n(c2=O)Cc2cc3c(CN(C)C)c(O)ccc3nc2-1 [Topotecan hydrochloride],scaled lipid accumulation score,library stock concentration: 4.4 mM,0.131
same,scaled lipid accumulation score,[2],0.196
CCc1c2c(nc3ccc(OC(=O)N4CCC(N5CCCCC5)CC4)cc13)-c1cc3c(c(=O)n1C2)COC(=O)[C@]3(O)CC [IRINOTECAN HCl )trihydrate)],scaled lipid accumulation score,[2],1.1 (active)
CC[C@@]1(O)C(=O)OCc2c1cc1n(c2=O)Cc2cc3c(CN(C)C)c(O)ccc3nc2-1 [Topotecan],scaled lipid accumulation score,library stock concentration: 4.7 mM,≤ 0
CC[C@@]1(O)C(=O)OCc2c1cc1n(c2=O)Cc2cc3c(CN(C)C)c(O)ccc3nc2-1,scaled lipid accumulation score,[2],≤ 0
N=C(N)N,scaled lipid accumulation score,[2],≤ 0
N=C(N)N [Guanidine HCl],scaled lipid accumulation score,[3],≤ 0
same,scaled lipid accumulation score,[2],≤ -0.001
CCCCC[C@H](O)/C=C/[C@H]1OC(O)C[C@H](O)[C@@H]1CCCCCCC(=O)O (stereo partly specified) [Thromboxane B1],scaled lipid accumulation score,[1],0.131
C#CCCCCCCCCCCCC(O)CC(O)CO (stereo unspecified) [Avocadyne],scaled lipid accumulation score,[2],0.005
COc1ccccc1N1CCN(CCCCNC(=O)c2ccc(-c3ccc(C(C)=O)cc3)cc2)CC1,scaled lipid accumulation score,[2],0.934 (active)
Cl.O=C(NCCCCN1CCN(c2cccc(Cl)c2Cl)CC1)c1ccc2c(c1)Cc1ccccc1-2,scaled lipid accumulation score,[2],0.884 (active)
COc1cccc(C(=O)NCCN2CCN(c3ccc(Cl)cc3)CC2)c1,scaled lipid accumulation score,[2],0.314
COc1ccccc1N1CCN(CCCCNC(=O)c2ccc3ccccc3c2)CC1 [listing 1 of 2 here],scaled lipid accumulation score,[2],1.01 (active)
"Cc1cccc(C(=O)NCN2CCN(c3ccccc3C#N)CC2)c1 [PD 168,077 maleate]",scaled lipid accumulation score,[2],≤ 0
COc1ccccc1N1CCN(CCCNc2cc(=O)n(C)c(=O)n2C)CC1 [Urapidil],scaled lipid accumulation score,[2],≤ -0.027
"COc1ccccc1N1CCN(CCCNc2c(C)c(=O)n(C)c(=O)n2C)CC1 [Urapidil, 5-Methyl-]",scaled lipid accumulation score,[2],≤ 0
COc1ccccc1N1CCN(CCCNc2cc(=O)n(C)c(=O)n2C)CC1 [Urapidil hydrochloride],scaled lipid accumulation score,,≤ 0
same,scaled lipid accumulation score,[2],≤ 0 and 0.02
COc1ccccc1N1CCN(CCCCNC(=O)c2ccc3ccccc3c2)CC1 [listing 2 of 2 here],scaled lipid accumulation score,,0.307
COc1ccc2cccc(N3CCN(CCNC(=O)c4ccc(F)cc4)CC3)c2c1,scaled lipid accumulation score,[2],0.585
COc1ccccc1N1CCN(CCCNc2cc(=O)n(C)c(=O)n2C)CC1 [Urapidil HCl],scaled lipid accumulation score,[3],≤ 0
same,scaled lipid accumulation score,[2],≤ 0
COc1ccccc1N1CCN(CCCNc2cc(=O)n(C)c(=O)n2C)CC1,scaled lipid accumulation score,[2],≤ 0
Cc1cccc(C(=O)NCN2CCN(c3ccccc3C#N)CC2)c1,scaled lipid accumulation score,[2],0.009

# From the supplement of paper PMC9135407
